This is a sample that favours compounds with a hit; in the whole collection about 4.6% have one here.
D1 potentiator = human D1 dopamine receptor positive modulation; HEK293 TREx D1 cells, calcium flux, dopamine EC20 potentiation; potentiation, % at 10 µM; 360,000 compounds, 0.036% hits; in the data active = potentiation above about 30%; note: 0% is about no effect
TRHR agonist = activates the human TRH receptor; P34981; TRHR cells, calcium flux fluo-8, FDSS agonist mode; activation, % at 2 µM; 360,000 compounds, 0.18% hits; AID 493084; note: 0% is about no effect
Target sequence (P34981 whole entry, looked up): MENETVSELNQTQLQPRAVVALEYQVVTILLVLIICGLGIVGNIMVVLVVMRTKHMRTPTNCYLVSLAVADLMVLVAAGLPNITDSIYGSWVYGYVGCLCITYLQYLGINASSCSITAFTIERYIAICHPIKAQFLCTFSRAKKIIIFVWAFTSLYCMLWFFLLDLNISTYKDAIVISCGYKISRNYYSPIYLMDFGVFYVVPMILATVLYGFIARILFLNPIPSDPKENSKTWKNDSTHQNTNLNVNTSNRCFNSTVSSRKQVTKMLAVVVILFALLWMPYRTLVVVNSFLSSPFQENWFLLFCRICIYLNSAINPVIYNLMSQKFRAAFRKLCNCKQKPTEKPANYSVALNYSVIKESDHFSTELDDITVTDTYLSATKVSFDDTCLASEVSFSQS
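TRHR-expressing cells, plated overnight in medium with 10% serum, were loaded with fluo-8 calcium dye at room temperature. After a 10 s baseline, library compound was pin-added and calcium release was recorded kinetically (ex 480/em 530) as agonist response.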
D1 agonist = human D1 receptor agonism | P21728 | HEK293 T-REx D1 cells, calcium flux, agonist mode | activation, % at 2 µM | 360,000 compounds, 1% hits | AID 504660; note: 0% is about no effect
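Tetracycline-induced HEK293 TREx D1 cells, force-coupled to calcium signalling, were dye-loaded with a no-wash calcium kit. Compound was pin-added after a 10 s baseline. Fluorescence was read kinetically at 1 cycle/s for 180 s, with calcium rises flagged as agonism.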
TRHR enhancer = TRH receptor (human) allosteric enhancement; TRHR cells, fluo-8 calcium fluorescence, EC20 TRH enhancement; 360,000 compounds, 0.66% hits; enhancement, % at 2 µM; in the data active = enhancement above about 30%; note: 0% is about no effect
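Enhancer read-out: after compound pinning and an initial kinetic agonist-mode read, an EC20 of TRH (10 nM final) was injected and fluo-8 calcium signal (Ex 480/Em 530) followed at 1 s/cycle for 100 cycles in TRHR-expressing cells.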
D1 antagonist = blocks dopamine activation of the human D1 receptor | P21728 | HEK293 TREx D1 cells, calcium flux, dopamine EC80; hits give low values | activity change, negative = inhibition, % at 10 µM | 360,000 compounds, 3.2% hits | AID 504652; in the data active = activity change below about -30%; note: % is set by controls: 0 for no effect and ±100 for the full control effect
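Kinetic fluorescence of a calcium dye serves as the read-out. D1-expressing Hek293 Trex cells, induced overnight at 30 C, are exposed to compound for 180 s before an EC80 dopamine addition, then read 180 s further.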
* marks the source's active call; other numbers are inactive results; ! = not confirmed by another sample. Cut-off read from the data, not from the text of the source, unless noted: active = activation above about 30%; inactive = the rest.

SMILES	D1 potentiator	TRHR agonist	D1 agonist	TRHR enhancer	D1 antagonist
COCCNC(=O)C1CCN(C(=O)c2cc3sccc3n2Cc2ccc(F)cc2)CC1	-10.0	1.7	7.6	0.3	-49.0*
CC(C)Cc1ccc(C(C)C(=O)Nc2ccc(O)cc2)cc1 (stereo not given)	5.0	13.7	82.9*	-10.9	-67.5*
CCc1ccc(NC(=O)c2nc(S(=O)(=O)Cc3ccccc3)ncc2Cl)cc1	-13.0	-0.4	4.4	14.8	-64.0*
C/C(=N\NC(=O)c1nnn(-c2nonc2N)c1-c1ccc2c(c1)OCO2)c1ccccc1	-1.6	0.7	33.6*	6.9	9.9
Cc1cccc(OCc2cc(=O)n3c(-c4ccccc4)csc3n2)c1C	-0.1	-1.3	5.9	-9.5	-19.6
Cc1ccc(NC2=CC(c3ccccc3F)N(c3ccc(C)cc3)C2=O)cc1 (stereo not given)	-3.0	0.4	-0.7	-4.5	-8.9
CCCOc1ccc(/C=C2\SC(=S)N(CC3CCCO3)C2=O)cc1 (stereo not given)	-3.4	0.7	7.8	-3.8	1.0
Cc1cc(C(=O)N/N=C/c2ccccn2)n[nH]1	-6.1	0.3	0.8	-0.7	-47.6*
COc1ccc(-c2nc3ccccc3n3c(-c4cccc(C)c4)c4c(=O)n(C)c(=O)n(C)c4c23)cc1OC	-5.4	0.0	-0.9	-0.1	-1.1
CCOC(=O)c1ccc(NC(=O)CCc2c(C)nc3c(c(C)nn3-c3ccccc3)c2C)cc1	-1.7	1.9	5.9	2.6	-7.6
COc1ccc(NC(=O)CSc2nc3ccccc3c(=O)n2CCCN2CCOCC2)c(OC)c1	-7.2	-0.7	4.1	3.5	-33.2*
CS(=O)(=O)c1ncc(Cl)c(C(=O)Nc2ccc(OC(F)F)cc2)n1	-2.2	0.5	2.0	-9.8	-38.4*
CCCN(CCC)c1ccc(/C=C/c2ccc3cc(OCC)ccc3n2)cc1	-2.6	35.1*	32.8*	-3.7	-19.1
Nc1ccc(S(=O)(=O)NC2=NCCCCC2)cc1N	-5.0	1.7	3.3	10.0	11.9
CCC(=O)NC(/C=C/c1ccccc1)c1cc([N+](=O)[O-])c2cccnc2c1O (stereo not given)	-5.8	0.0	1.6	31.8*	-1.8
O=C(NCc1ccccc1)/C(=C\c1ccc([N+](=O)[O-])cc1)NC(=O)c1ccco1	-7.9	-0.6	-0.2	-4.2	-14.2
O=C(Nc1ccc(F)cc1)Nc1cc(OCC(F)(F)F)cc(OCC(F)(F)F)c1	-14.3	2.2	9.5	-8.5	3.6
Nc1c(-c2ccccc2)cc[nH]c1=O	-0.2	1.8	6.1	4.4	-4.8
COc1ccccc1NC(=O)C1CCN(S(=O)(=O)c2ccc3c(c2)NC(=O)C(C)S3)CC1 (stereo not given)	-0.6	1.2	13.4	-0.9	-30.5*
S=c1sc2c(Cl)ncnc2n1-c1ccccc1	-12.2	1.7	2.4	-2.0	-44.1*
Cc1ccc(S(=O)(=O)N2CCCC2CNC(=O)C(=O)NCCN2CCOCC2)cc1 (stereo not given)	0.8	-0.2	0.5	-7.6	-2.1
CC1CCN(C(=S)c2ccc(O)cc2)CC1	-12.5	-0.5	0.7	-2.5	-75.4*
CNc1nc(Oc2ccc(=O)n(C)n2)nc(N2CCOCC2)n1	-9.7	0.5	1.9	6.7	-30.6*!
CC1CCn2c(nc3cc(C(=O)NCc4ccccc4)ccc32)C1 (stereo not given)	-1.7	0.1	-0.6	1.5	7.0
Cc1ccc(C(=O)N2CC=C(c3ccccc3)CC2)s1	3.1	-1.1	2.8	1.5	3.7
SMILES	D1 potentiator	TRHR agonist	D1 agonist	TRHR enhancer	D1 antagonist
CN1C(=O)/C(=C/C=C2/CCCN2C)N(C)C1=S	2.7	-1.8	5.4	-0.2	-10.7
O=C(CSc1nnc(CNC(=O)c2c(F)cccc2Cl)o1)Nc1cccc(F)c1	-2.6	0.2	7.7	-4.4	-33.1*
CC(C)Oc1ccccc1-c1nc(SCC(=O)c2ccc(F)cc2)n[nH]1	1.9	0.2	-0.2	1.8	12.7
COc1cccc(NC(=O)CSc2nc3ccccc3c(=O)n2C)c1	7.3	-0.8	49.8*	-3.7	1.3
COc1ccc(NC(=O)CSc2oc(-c3ccc(F)cc3)nc2S(=O)(=O)c2ccc(C)cc2)c(OC)c1	1.0	0.3	2.6	-3.3	25.4
Nc1nc(N)c2cc(Sc3ccc4ccccc4c3)ccc2n1	12.1	0.9	32.9*	13.7	16.7

Source: PubChem (National Center for Advancing Translational Sciences (NCATS))
